Records with an inconclusive call do not appear. A call without a number means that no potency is given here. A number with no mark means an inactive call. Activity calls are given as the source filed them. Calls follow the shape of the dose curve; as a rule, active = well fitted activation curve with a large enough effect in the repeat runs; inconclusive = weak or mixed curves; inactive = flat fitted curve, though single readings scatter.
test: A CellTox Green Cytotoxicity Assay to monitor cytotoxicity in HepG2 cells - 16 hour (AID 1224876); conditions: CellTox Green fluorescence; series mostly up to 76.8 µM; also: nearly all actives have a fitted effect of over 45% in size
Source text: National Center for Advancing Translational Sciences [NCATS]
NIH Chemical Genomics Center [NCGC]
U.S. Environmental Protection Agency [EPA]
National Institutes of Environmental Health Sciences [NIEHS]
National Toxicology Program [NTP]
Cell-based models are critical for drug discovery. Determining the natural cytotoxic effects resulting from test compounds is an essential research activity. A CellTox Green Cytotoxicity Assay to monitor cytotoxicity in real time of continues cell culture during 40 hours of the compound treatment was used to screen Tox21 10K library compounds in HepG2 cells. CellTox Green Cytotoxicity Assay is a nonlytic, homogeneous, biofluorescent method to measure cytotoxicity in cell culture after experimental manipulation. The assay system uses a proprietary asymmetric cyanine dye that is excluded from viable cells but preferentially stains the dead cell's DNA. […] Viable cells produce no appreciable increases in fluorescence. Therefore, the fluorescence signal produced by the binding interaction with dead cell DNA is proportional to cytotoxicity.
The mixture of HepG2 cell suspension and reagents were dispensed at 600cells/6 ul/well in 1536-well tissue culture treated black solid bottom plates using a Multidrop dispenser. After the assay plates were incubated at a 37 C/5% CO2 incubator for 5 hours, 23 nL of compounds dissolved in DMSO, positive and negative controls was transferred to the assay plate by a pintool work station. The plates were incubated at 37 C for 40 hours. The fluorescence intensity were measured at 0h, 8h, 16h, 24h, 32h and 40h time points using ViewLux plate reader during compound treatment.
Potency is read from the fitted curve at half-maximal effect.

Row | Compound | Potency | cytotoxicity increase
1 | CC1(C)CN=C(NN=C(/C=C/c2ccc(C(F)(F)F)cc2)/C=C/c2ccc(C(F)(F)F)cc2)NC1 | 24.5 µM (active) | –
2 | CCCCCCCCCCCCBr | inactive | –
3 | CC(Cl)CN(C)C (stereo not given) | inactive | –
4 | CC(=O)C(Cl)(Cl)Cl | inactive | –
5 | C[CH2][Hg][N]1C(=O)C2C(C1=O)C1(Cl)C(Cl)=C(Cl)C2(Cl)C1(Cl)Cl (stereo not given) | 6.57 µM (active) | –
6 | CC(C)[C@H](C(=O)OC(C#N)c1cccc(Oc2ccccc2)c1)c1ccc(OC(F)F)cc1 (stereo not given in full) | inactive | –
7 | CC(C)C(=O)Cl | inactive | –
8 | CCCOCC(=Nc1ccc(Cl)cc1C(F)(F)F)n1ccnc1 | 43.6 µM (active) | –
9 | COc1ccc(OC)c(C=O)c1 | inactive | –
10 | COc1ccc(N)cc1N | inactive | –
11 | CCSC(C)CC1CC(=O)C(/C(CC)=N/OC/C=C/Cl)=C(O)C1 (stereo not given) | inactive | –
12 | CC(C)CC(C)(c1ccc(O)cc1)c1ccc(O)cc1 | 43.8 µM (active) | –
13 | COc1ccc(OC)c(CC(C)N)c1 (stereo not given) | inactive | –
14 | Clc1ccc(C(c2ccccc2Cl)C(Cl)(Cl)Cl)cc1 (stereo not given) | inactive | –
15 | Brc1c(Br)c(Br)c(Oc2c(Br)c(Br)c(Br)c(Br)c2Br)c(Br)c1Br | – | -3.41% [at 15.8 µM]
16 | O=C1c2ccccc2C(=O)C1C(=O)C(c1ccccc1)c1ccc(Cl)cc1 (stereo not given) | 49 µM (active) | –
17 | O=C(CBr)c1ccc(O)cc1 | inactive | –
18 | O=[N+]([O-])c1ccc(Oc2ccc(C(F)(F)F)cc2[N+](=O)[O-])cc1 | inactive | –
19 | CN(C)c1ccc(N=Nc2ccccc2)cc1 | inactive | –
20 | Oc1cccc(-c2ccccc2)c1 | inactive | –

Row | Compound | Potency | cytotoxicity increase
21 | Nc1ccc([N+](=O)[O-])cc1Cl | inactive | –
22 | CCCCN(CCCC)C(=S)[S-].CCCCN(CCCC)C(=S)[S-].[Zn+2] | 48.9 µM (active) | –
23 | N#Cc1ccccc1Cl | inactive | –
24 | Nc1c(Oc2ccccc2)cc(O)c2c1C(=O)c1ccccc1C2=O | inactive | –
25 | CC1CCC(C(C)C)C(OC(=O)c2ccccc2N)C1 (stereo not given) | inactive | –
26 | COC12CC[C@@]3(C[C@@H]1C(C)(O)C(C)(C)C)[C@H]1Cc4ccc(O)c5c4[C@@]3(CCN1CC1CC1)[C@H]2O5 (stereo not given in full) | 43.4 µM (active) | –
27 | CCOCCOC(C)=O | inactive | –
28 | Cc1cc(N=Nc2ccccc2C)ccc1N | inactive | –
29 | N#CCCC(Br)(C#N)CBr (stereo not given) | 43.6 µM (active) | –
30 | COc1ccc([N+](=O)[O-])cc1O | inactive | –
31 | Oc1cc(Cl)c(Cl)c(Cl)c1 | inactive | –
32 | c1cc[c]([Sb]([c]2ccccc2)[c]2ccccc2)cc1 | inactive | –
33 | SCc1ccco1 | inactive | –
34 | Cn1[nH]nnc1=S | inactive | –
35 | c1ccc2c(c1)OCC(C1=NCCN1)O2 (stereo not given) | inactive | –
36 | CCCCOP(=O)(CCCC)OCCCC | inactive | –
37 | S=C=Nc1cccc2ccccc12 | inactive | –
38 | N#C/C=C/c1ccccc1 | inactive | –
39 | COC[C@H](C)N(C(=O)CCl)c1c(C)csc1C | inactive | –
40 | CCOC(=O)c1ccccc1S(=O)(=O)NC(=O)Nc1nc(Cl)cc(OC)n1 | inactive | –

— PubChem BioAssay (Tox21)
